Assay [1] in a line: qHTS assay for small molecule agonists of the p53 signaling pathway (AID 651631; calls by dose curve; further: nearly all actives have a fitted effect of over 15% in size; further: potency means the concentration at half of the fitted maximal effect). Summed up:
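Agonist mode screen using a stably integrated beta-lactamase gene under p53 response elements in HCT-116 cells. Compound exposure lasts 16 h at 37 °C; fluorescence intensity is measured following 2 h FRET substrate loading.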
In general terms: Quantitative high-throughput screening tests each substance at several concentrations.

Assay [2] can be described thus: qHTS assay for small molecules that induce genotoxicity in human embryonic kidney cells expressing luciferase-tagged ATAD5 (AID 651632). Further: nearly all actives have a fitted effect of over 15% in size. Summed up:
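Increased luciferase signal from ATAD5-tagged reporter cells indicates DNA-damage-driven ATAD5 induction. HEK293T cells are treated for 16 hr at 37C before detection with Amplite.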

Assay [3] is described as follows: qHTS assay for small molecules that induce genotoxicity in human embryonic kidney cells expressing luciferase-tagged ATAD5 - cell viability (AID 651634; calls by dose curve; further: nearly all actives have a fitted effect of over 25% in size; further: potency means the concentration at half of the fitted maximal effect). Summed up: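 Cytotoxicity counterscreen in HEK293T cells bearing an ATAD5-luciferase reporter: live-cell protease activity measured by CellTiter-Fluor fluorescence after 15.5 hr compound exposure.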
Assay [4] in a line: qHTS assay for small molecule disruptors of the mitochondrial membrane potential (AID 720635). Further: potency means the concentration at half of the fitted maximal effect. In short, it runs like this:
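HepG2 cells (2,000/well) attached overnight at 37C, then took compound for 1 hr at 37C, 5% CO2. Mito-MPS dye was added for 30 min; fluorescence was read at 490/535 nm (monomers) and 540/590 nm (aggregates).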

Assay [5] can be described thus: qHTS assay to test for compound auto fluorescence at 590 nm (red) in HepG2 cells (AID 720674). Summed up: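 Rose Bengal sodium served as the red fluorophore standard. HepG2 monolayers (overnight attachment, MEM with 10% FBS) were exposed to test compounds for 1 hr at 37 C and read at Ex 540/Em 590 nm.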
Assay [6] is described as follows: qHTS assay to test for compound auto fluorescence at 535 nm (green) in HepG2 cells (AID 720675).
Assay [7] is described as follows: qHTS assay to test for compound auto fluorescence at 460 nm (blue) in HEK293 cells (AID 720678). In short, it runs like this: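 Intrinsic compound fluorescence is recorded in live HEK293 cultures after overnight incubation at 37C, 5% CO2, using excitation 405 nm and emission 460 nm. Values are referenced to triamterene.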
Assay [8] can be described thus: qHTS assay to test for compound auto fluorescence at 590 nm (red) in HEK293 cells (AID 720679). In short, it runs like this: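 Red autofluorescence, HEK293 cells: 2,000 cells/well; attach 4-5 hr 37C; add 23 nL cpd or DMSO; incubate o/n 37C 5% CO2; read Ex540/Em590; Rose Bengal sodium reference.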
Assay [9] is described as follows: qHTS assay to test for compound auto fluorescence at 535 nm (green) in HEK293 cells (AID 720680).
Assay [10] is described as follows: qHTS assay to test for compound auto fluorescence at 460 nm (blue) in HEK293 cell free culture (AID 720681). In short, it runs like this: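 Test compounds were pinned into cell-free culture medium (DMEM with 10% FBS) and fluorescence was read directly at Ex/Em 405/460 nm. Signals were expressed as fluorescence equivalents of triamterene, with DMSO vehicle as control.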

A short description of assay [11]: qHTS assay to test for compound auto fluorescence at 535 nm (green) in HEK293 cell free culture (AID 720682). In short, it runs like this: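 No cells present: wells hold DMEM supplemented with 10% FBS, into which compound or vehicle is pinned. Green emission is then recorded (485 nm excitation, 535 nm emission) and scaled to fluorescein.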
The nature of assay [12]: qHTS assay to test for compound auto fluorescence at 590 nm (red) in HEK293 cell free culture (AID 720683). In short, it runs like this: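 Tox21 10K library compounds were pinned into cell-free DMEM with 10% FBS and fluorescence was read at excitation 540 nm. Activity is expressed as Rose Bengal sodium equivalency.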
Assay [13] is described as follows: qHTS assay to test for compound auto fluorescence at 590 nm (red) in HepG2 cell free culture (AID 720684). Summed up: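 Red fluorescence (540 nm excitation, 590 nm emission) was measured after compound transfer into cell-free MEM supplemented with 10% FBS. Values are equivalencies against Rose Bengal sodium.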
Assay [14] is described as follows: qHTS assay to test for compound auto fluorescence at 460 nm (blue) in HepG2 cell free culture (AID 720685). Summed up:
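Compound (23 nL) or DMSO pinned into cell-free MEM with 10% FBS; blue fluorescence read at 405/460 nm excitation/emission, expressed as auto-fluorescence equivalency to triamterene.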

Assay [15] in a line: qHTS assay to test for compound auto fluorescence at 535 nm (green) in HepG2 cell free culture (AID 720686).
Assay [16] can be described thus: qHTS assay to test for compound auto fluorescence at 460 nm (blue) in HepG2 cells (AID 720687). In short, it runs like this:
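Cells (2,000/well in MEM with 10% FBS) attached overnight at 37 C, then were exposed to compound or DMSO for 1 hr at 37 C, 5% CO2. Fluorescence read at Ex/Em 405/460 nm, expressed as triamterene-equivalent signal.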

Assay [17] deals with Glucocorticoid receptor (Homo sapiens) (UniProt P04150). In words: qHTS assay to identify small molecule antagonists of the glucocorticoid receptor (GR) signaling pathway (AID 720692; active means well fitted inhibition curve with a large enough effect in the signal ratio in the repeat runs, not every such curve was filed as active; the % refers to the signal ratio; further: potency means the concentration at half of the fitted maximal effect). Summed up: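 Cells plated, rested 4 h at 37 C/5% CO2; compounds in DMSO pin-transferred; dexamethasone added to 5 nM final; 18 h at 37 C; B/G FRET substrate added, 2 h room temperature; fluorescence measured.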
Chain of Glucocorticoid receptor (Homo sapiens) (P04150 whole entry, looked up): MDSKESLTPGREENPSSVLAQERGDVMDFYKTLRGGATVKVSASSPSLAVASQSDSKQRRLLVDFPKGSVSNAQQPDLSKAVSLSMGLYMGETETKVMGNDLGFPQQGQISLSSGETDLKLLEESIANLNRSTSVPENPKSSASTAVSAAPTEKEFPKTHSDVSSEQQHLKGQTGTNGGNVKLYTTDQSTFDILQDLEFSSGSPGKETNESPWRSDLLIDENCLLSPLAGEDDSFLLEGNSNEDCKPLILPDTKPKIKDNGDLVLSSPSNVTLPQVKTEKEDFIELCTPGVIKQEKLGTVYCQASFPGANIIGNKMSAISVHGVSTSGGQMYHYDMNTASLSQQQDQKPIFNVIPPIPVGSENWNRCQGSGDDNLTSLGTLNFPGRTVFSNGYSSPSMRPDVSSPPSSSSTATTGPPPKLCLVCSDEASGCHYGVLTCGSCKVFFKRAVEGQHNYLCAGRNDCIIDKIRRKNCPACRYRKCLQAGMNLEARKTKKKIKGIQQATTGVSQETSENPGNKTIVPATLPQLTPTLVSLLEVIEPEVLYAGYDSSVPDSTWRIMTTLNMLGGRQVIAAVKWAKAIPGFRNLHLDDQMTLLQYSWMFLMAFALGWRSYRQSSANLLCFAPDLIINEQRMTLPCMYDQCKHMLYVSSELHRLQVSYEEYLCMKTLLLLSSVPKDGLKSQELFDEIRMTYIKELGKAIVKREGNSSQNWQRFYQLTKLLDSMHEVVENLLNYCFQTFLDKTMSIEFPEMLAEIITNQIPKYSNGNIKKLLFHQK

A short description of assay [18]: qHTS assay for small molecule disruptors of the mitochondrial membrane potential - cell viability (AID 720634; calls by dose curve;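 further: human HepG2 liver cancer cells; nearly all actives have a fitted effect of over 20% in size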). In short, it runs like this:
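After overnight attachment at 37 C, HepG2 cells received compound or DMSO vehicle for 1 hr. Viability is then taken from ATP-driven luminescence following a 30 min room-temperature CellTiter-Glo step.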

For assay [19], the target named is Glucocorticoid receptor (Homo sapiens) (UniProt P04150). In words: qHTS assay to identify small molecule agonists of the glucocorticoid receptor (GR) signaling pathway (AID 720691; active means well fitted activation curve with a large enough effect in the signal ratio in the repeat runs, not every such curve was filed as active; the % refers to the signal ratio). The settings on record: GR-bla HeLa, beta-lactamase reporter ratio, 18 h; activation: at 62.4 µM (top of the series). Summed up:
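Agonist mode in a HeLa line carrying a GRE-controlled beta-lactamase reporter. Compounds act for 18 h at 37 C before a 2 h room-temperature FRET substrate step and fluorescence reading.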

Assay [20] can be described thus: qHTS assay for small molecule agonists of the p53 signaling pathway - cell viability (AID 651633; calls by dose curve; further: potency means the concentration at half of the fitted maximal effect; nearly all actives have a fitted effect of over 30% in size). In short, it runs like this:
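p53RE-bla cells, seeded at 4,000 per well and rested 5 h at 37 C/5% CO2, received compounds in DMSO for 16 h at 37 C. CellTiter-Glo was then added, and luminescence was read after 30 min at room temperature to gauge cytotoxicity.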

Structures are written as SMILES. Inconclusive results are not listed. Active and inactive are the calls of the source. Unless noted, the call rests on the fitted dose curve; in most records, active means well fitted curve in the direction sought with a large enough effect in the repeat runs; inconclusive means weak or mixed curves; inactive means no such curve, though single readings can be large; an effect the other way counts as inactive or inconclusive.

`C/C=C/C(=O)Oc1c(CCCCCC(C)C)cc([N+](=O)[O-])cc1[N+](=O)[O-]`: the Potency in assay [1] was 0.864 µM (active); in [3], 19.3 µM (active); in assay [4], 0.109 µM (active); in assay [17], 3.09 µM (active). Further, the Potency result in [2], in assay [5], in [6], in [7], in assay [8] and in [9] was “inactive” throughout. In addition, the Potency entry in assay [10], in [11], in [12], in assay [13], in assay [14] and in assay [15] was “inactive” in each case. In assay [16], the Potency result was “inactive”.

On to `CCCCCCCCCCCCCCNCCO`, for which the Potency entry in assay [1], in assay [2], in [3], in [18], in assay [5] and in assay [6] was “inactive” each time. For the same compound, the Potency entry in assay [7], in [9], in assay [10], in assay [11], in assay [12] and in assay [13] was “inactive” each time. The Potency entry in assay [14], in [15] and in assay [16] was “inactive” throughout.

Consider `CC(O)C#CC(C)O` (stereo unspecified), for which the Potency result in assay [1], in [3], in assay [18], in assay [5], in [6] and in assay [7] was “inactive” throughout. Also, the Potency entry in assay [8], in assay [9], in assay [10], in assay [11], in assay [12] and in assay [13] was “inactive” throughout. In addition, the Potency entry in assay [14], in assay [15], in assay [16] and in [19] was “inactive” each time.

In the case of `CC(C)(c1cc(Br)c(OCCO)c(Br)c1)c1cc(Br)c(OCCO)c(Br)c1`, the Potency result in assay [2], in [18], in [5], in assay [6], in [7] and in [8] was “inactive” each time. Moreover, the Potency result in assay [9], in assay [10], in assay [11], in assay [12], in assay [13] and in assay [14] was “inactive” each time. The Potency result in assay [15] and in [16] was “inactive” each time. In addition, the Potency in assay [20] is 47.5 µM (active); in [3], 37.7 µM (active); in assay [4], 5.97 µM (active).

Regarding `O=S(=O)(O)CCCN1CCOCC1`, the Potency result in assay [1], in [2], in [3], in assay [18], in [4] and in assay [5] was “inactive” throughout. For the same compound, the Potency entry in [6], in [7], in [8], in assay [9], in [10] and in [11] was “inactive” each time. In addition, the Potency entry in [12], in [13], in [14], in assay [15], in assay [16] and in assay [19] was “inactive” each time. Further, in assay [17], the Potency entry is “inactive”.

On to `CCCC(CC)CCCCCCCN` (stereo unspecified), for which the Potency entry in assay [1], in [2], in assay [18], in [5], in assay [6] and in assay [7] was “inactive” each time. Also, the Potency result in [9], in assay [10], in assay [11], in assay [12], in assay [13] and in assay [14] was “inactive” throughout. Further, the Potency result in [15], in assay [16], in assay [19] and in [17] was “inactive” each time.

Regarding `COC(=O)CC#N`, the Potency result in [1], in [2], in [3], in assay [18], in assay [4] and in assay [6] was “inactive” in each case. Besides, the Potency result in assay [7], in assay [8], in [9], in assay [10], in assay [11] and in assay [12] was “inactive” in each case. The Potency entry in assay [13], in [14], in assay [15] and in [16] was “inactive” each time.

The record behind these values is PubChem BioAssay (Tox21).
